From the supplement of paper PMC10849652
Of roughly 7,900 targets only a part is listed; those with a hit were picked by preference. About 0.6% of all pairs of compound and target were hits. Values without a mark were called inactive.

How the values were obtained:
Assay in all cases: log2 fold change, soluble protein after heating vs DMSO (PISA); higher = thermal stabilisation; K562 cells, 10 uM, 30 min; active = over 0.2 and 3.5 SD of the protein, either way, in both replicates (recomputed)
[1] = compound: CC[C@@H]1C(=O)N(C)c2cnc(Nc3ccc(C(=O)NC4CCN(C)CC4)cc3OC)nc2N1C1CCCC1
Summary of the method: (§1)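 K562 cells (2×10^6 cells/mL) were treated with 10 μM compound for 30 min, and aliquots were heated for 3 min over 48°C-58°C. Pooled aliquots were extracted in PBS with 0.5% NP-40 at 4°C, and the supernatant after 21,000xg for 90 min was measured by TMTpro 16plex LC-MS/MS with channel sums equalised. Reported thermal stability, relative to control samples and from duplicates, is a log2 fold change.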

[2] = compound: CC[C@@H]1C(=O)N(C)c2cnc(Nc3ccc(C(=O)N[C@H]4CC[C@H](N5CCN(CC6CC6)CC5)CC4)cc3OC)nc2N1C(C)C [volasertib]
Summary of the method: as §1

[3] = compound: CC[C@H](C)N1C=C(C2=C(C=C(C=C21)C3=CN=C(C=C3)N4CCNCC4)C(=O)NCC5=C(C=C(NC5=O)C)C)C
Summary of the method: as §1

[4] = compound: CC[C@H](C)[C@@H](C(=O)N[C@@H]([C@@H](C)O)C(=O)N[C@@H](CC(C)C)C(=O)[C@]1(CO1)C)NC(=O)[C@H]([C@@H](C)CC)N(C)C(=O)C [epoxomicin]
Summary of the method: as §1

[5] = compound: CCn1c(C(=O)N(C2CC2)C2CC2)cc2c3c(ncn3C)c(Nc3cc(C)n(C)n3)nc21
Summary of the method: as §1

[6] = compound: CCn1cc(-c2ccnc3[nH]c(-c4cccc(CN(C)C)c4)cc23)c(-c2ccc(NC(=O)N(C)C)cc2)n1
Summary of the method: as §1

[7] = compound: CN(C)CC(=O)Nc1ccc2[nH]c(=O)c3ccccc3c2c1
Summary of the method: as §1

[8] = compound: CN(CCOC1=CC=C(C=C1)C[C@H]2C(=O)NC(=O)S2)C3=CC=CC=N3 (racemic) [rosiglitazone]
Summary of the method: as §1

[9] = compound: CN1C2=C(C3=C1C(=O)N(N=C3)CC4=CC(=CC=C4)N)SC(=C2)S(=O)C
Summary of the method: as §1

[10] = compound: CN1CCC(CNc2ccc3ncc(-c4cccc(OC(F)(F)F)c4)n3n2)CC1
Summary of the method: as §1

[11] = compound: CN1CCN(CCOc2cc(OC3CCOCC3)c3c(Nc4c(Cl)ccc5c4OCO5)ncnc3c2)CC1 [saracatinib]
Summary of the method: as §1

[12] = compound: CN1CCN(c2nc(C3=C(c4c[nH]c5ccccc45)C(=O)NC3=O)c3ccccc3n2)CC1 [sotrastaurin]
Summary of the method: as §1

[13] = compound: CN1CC[C@H](c2c(O)cc(O)c3c(=O)cc(-c4ccccc4Cl)oc23)[C@H](O)C1 [alvocidib]
Summary of the method: as §1

[14] = compound: CN1CCc2c(c3ccccc3n2Cc2ccc(C(=O)NO)cc2)C1 [Tubastatin A]
Summary of the method: as §1

[15] = compound: CNC(=O)C1=CC=CC=C1NC2=NC(=NC=C2Cl)NC3=C(C=C(C=C3)N4CCOCC4)OC
Summary of the method: as §1

[16] = compound: CNC(=O)c1ccc(Nc2ncc(C(F)(F)F)c(NCc3nccnc3N(C)S(C)(=O)=O)n2)cc1 [defactinib]
Summary of the method: as §1

[17] = compound: CNCc1ccc(-c2[nH]c3cc(F)cc4c3c2CCNC4=O)cc1 [rucaparib]
Summary of the method: as §1

[18] = compound: CNc1nc(-c2ccc3c(N)n[nH]c3c2)cc(N2C[C@@H](C(=O)NC3CCCCC3)CC[C@H]2C)n1
Summary of the method: as §1

[19] = compound: COC(=O)N[C@@H](C)CNc1nccc(-c2cn(C(C)C)nc2-c2cc(Cl)cc(NS(C)(=O)=O)c2F)n1 [encorafenib]
Summary of the method: as §1

[20] = compound: COC(=O)[C@H](CCSC)NC(=O)C1=C(C=C(C=C1)NC[C@H](CS)N)C2=CC=CC=C2
Summary of the method: as §1

Sequence of UniProt P14174 (P14174 whole entry, looked up): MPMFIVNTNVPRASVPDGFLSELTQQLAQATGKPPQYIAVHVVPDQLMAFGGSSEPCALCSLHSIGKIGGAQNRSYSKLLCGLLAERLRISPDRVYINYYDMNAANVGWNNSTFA
Sequence of UniProt Q14145 (Q14145 whole entry, looked up): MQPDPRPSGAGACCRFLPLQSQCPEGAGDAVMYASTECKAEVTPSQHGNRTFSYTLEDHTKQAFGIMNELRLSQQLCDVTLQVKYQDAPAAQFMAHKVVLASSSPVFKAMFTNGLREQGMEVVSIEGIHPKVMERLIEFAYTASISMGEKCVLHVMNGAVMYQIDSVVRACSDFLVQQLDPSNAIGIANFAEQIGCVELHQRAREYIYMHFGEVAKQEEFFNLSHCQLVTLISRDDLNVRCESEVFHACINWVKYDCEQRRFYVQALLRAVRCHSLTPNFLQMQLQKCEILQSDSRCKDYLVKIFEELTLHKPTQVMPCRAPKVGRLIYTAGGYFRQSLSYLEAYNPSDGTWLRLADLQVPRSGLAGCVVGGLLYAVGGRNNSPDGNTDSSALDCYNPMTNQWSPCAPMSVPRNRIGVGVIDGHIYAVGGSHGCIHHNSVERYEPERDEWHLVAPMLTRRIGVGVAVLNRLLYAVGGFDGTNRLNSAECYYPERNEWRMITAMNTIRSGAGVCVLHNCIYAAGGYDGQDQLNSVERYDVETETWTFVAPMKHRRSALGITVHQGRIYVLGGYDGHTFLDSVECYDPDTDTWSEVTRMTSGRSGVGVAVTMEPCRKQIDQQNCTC
Sequence of UniProt P13473 (P13473 whole entry, looked up): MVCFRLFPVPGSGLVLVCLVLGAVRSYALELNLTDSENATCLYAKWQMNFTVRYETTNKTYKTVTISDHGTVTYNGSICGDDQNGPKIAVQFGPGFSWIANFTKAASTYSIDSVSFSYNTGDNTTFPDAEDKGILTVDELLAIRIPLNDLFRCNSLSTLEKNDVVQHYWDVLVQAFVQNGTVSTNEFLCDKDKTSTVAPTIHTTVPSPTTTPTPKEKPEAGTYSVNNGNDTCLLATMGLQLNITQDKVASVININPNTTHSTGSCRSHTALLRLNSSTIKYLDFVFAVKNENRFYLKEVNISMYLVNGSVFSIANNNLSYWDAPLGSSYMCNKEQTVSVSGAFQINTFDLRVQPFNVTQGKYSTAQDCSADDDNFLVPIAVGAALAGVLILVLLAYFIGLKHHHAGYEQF
Sequence of UniProt O95232 (O95232 whole entry, looked up): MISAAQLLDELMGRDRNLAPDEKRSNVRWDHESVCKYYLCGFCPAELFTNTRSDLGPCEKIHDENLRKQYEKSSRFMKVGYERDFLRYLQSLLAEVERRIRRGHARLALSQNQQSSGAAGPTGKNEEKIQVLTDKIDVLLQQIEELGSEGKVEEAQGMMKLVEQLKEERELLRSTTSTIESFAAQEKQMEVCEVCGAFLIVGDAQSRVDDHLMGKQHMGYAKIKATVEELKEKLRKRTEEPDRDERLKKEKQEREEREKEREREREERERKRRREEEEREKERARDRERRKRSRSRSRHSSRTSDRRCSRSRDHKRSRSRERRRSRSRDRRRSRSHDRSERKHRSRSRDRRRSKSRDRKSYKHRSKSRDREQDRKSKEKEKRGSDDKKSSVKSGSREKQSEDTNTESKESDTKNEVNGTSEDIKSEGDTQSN
Sequence of UniProt Q86UP2 (Q86UP2 whole entry, looked up): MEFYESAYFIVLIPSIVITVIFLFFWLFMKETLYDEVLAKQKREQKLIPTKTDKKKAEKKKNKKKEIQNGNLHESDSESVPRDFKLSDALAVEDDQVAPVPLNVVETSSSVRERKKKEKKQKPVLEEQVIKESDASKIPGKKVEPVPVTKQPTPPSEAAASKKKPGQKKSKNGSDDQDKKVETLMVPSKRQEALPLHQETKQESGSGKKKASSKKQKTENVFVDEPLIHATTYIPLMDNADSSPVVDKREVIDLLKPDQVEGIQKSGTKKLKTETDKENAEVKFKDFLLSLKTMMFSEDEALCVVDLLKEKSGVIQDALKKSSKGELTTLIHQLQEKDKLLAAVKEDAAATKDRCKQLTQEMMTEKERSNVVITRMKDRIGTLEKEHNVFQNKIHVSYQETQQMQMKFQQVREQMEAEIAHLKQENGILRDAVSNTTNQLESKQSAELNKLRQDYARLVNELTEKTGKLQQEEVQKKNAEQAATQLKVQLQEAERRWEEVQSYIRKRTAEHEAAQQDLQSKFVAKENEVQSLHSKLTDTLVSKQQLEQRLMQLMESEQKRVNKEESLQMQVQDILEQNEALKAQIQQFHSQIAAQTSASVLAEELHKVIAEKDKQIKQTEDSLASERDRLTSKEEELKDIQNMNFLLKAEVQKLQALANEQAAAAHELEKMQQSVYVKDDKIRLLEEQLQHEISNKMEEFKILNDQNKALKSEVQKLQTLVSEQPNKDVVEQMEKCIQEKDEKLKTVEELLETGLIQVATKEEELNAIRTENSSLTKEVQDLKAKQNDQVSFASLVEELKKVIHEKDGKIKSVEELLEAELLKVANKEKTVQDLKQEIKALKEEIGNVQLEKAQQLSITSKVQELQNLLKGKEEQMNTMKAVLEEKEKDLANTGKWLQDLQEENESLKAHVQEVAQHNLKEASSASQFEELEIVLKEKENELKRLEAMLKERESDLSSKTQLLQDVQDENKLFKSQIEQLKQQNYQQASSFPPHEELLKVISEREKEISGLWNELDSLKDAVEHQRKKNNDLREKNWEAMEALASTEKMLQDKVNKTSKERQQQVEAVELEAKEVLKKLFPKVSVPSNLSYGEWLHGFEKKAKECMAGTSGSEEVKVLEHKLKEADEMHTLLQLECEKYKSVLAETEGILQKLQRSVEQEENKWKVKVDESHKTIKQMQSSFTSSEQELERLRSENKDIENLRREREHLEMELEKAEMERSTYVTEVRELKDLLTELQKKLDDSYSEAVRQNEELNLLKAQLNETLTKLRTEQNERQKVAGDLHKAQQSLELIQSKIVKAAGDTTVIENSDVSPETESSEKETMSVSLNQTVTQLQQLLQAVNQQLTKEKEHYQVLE
Sequence of UniProt Q14653 (Q14653 whole entry, looked up): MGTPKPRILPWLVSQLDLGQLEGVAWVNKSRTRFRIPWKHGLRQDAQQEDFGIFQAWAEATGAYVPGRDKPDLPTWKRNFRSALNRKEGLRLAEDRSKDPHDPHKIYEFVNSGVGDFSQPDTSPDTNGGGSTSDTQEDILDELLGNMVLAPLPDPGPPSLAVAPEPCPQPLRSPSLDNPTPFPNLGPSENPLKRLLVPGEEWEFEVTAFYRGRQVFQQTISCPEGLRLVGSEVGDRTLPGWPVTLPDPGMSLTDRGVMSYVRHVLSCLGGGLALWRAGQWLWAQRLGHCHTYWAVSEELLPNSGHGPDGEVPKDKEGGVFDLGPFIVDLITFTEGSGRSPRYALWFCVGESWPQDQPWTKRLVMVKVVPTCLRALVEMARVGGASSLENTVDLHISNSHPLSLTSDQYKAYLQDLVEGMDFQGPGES

Row | Target | log2 fold change [1] | log2 fold change [2] | log2 fold change [3] | log2 fold change [4] | log2 fold change [5] | log2 fold change [6] | log2 fold change [7] | log2 fold change [8] | log2 fold change [9] | log2 fold change [10] | log2 fold change [11] | log2 fold change [12] | log2 fold change [13] | log2 fold change [14] | log2 fold change [15] | log2 fold change [16] | log2 fold change [17] | log2 fold change [18] | log2 fold change [19] | log2 fold change [20]
1 | JMJD6 isoform 3 (UniProt Q6NYC1) | -0.044 | -0.306 (active) | -0.012 | -0.015 | -0.037 | -0.009 | -0.006 | 0.031 | 0.006 | -0.09 | -0.01 | -0.018 | -0.076 | -0.122 | 0.081 | -0.188 | 0.061 | -0.016 | 0.026 | 0.035
2 | MDN1 (UniProt Q9NU22) | -0.109 | -0.334 (active) | 0.093 | 0.006 | -0.119 | -0.076 | 0.031 | 0.08 | -0.027 | -0.287 (active) | -0.029 | -0.035 | -0.143 | 0.033 | -0.092 | -0.166 | -0.067 | 0.018 | 0.018 | -0.049
3 | KEAP1 (UniProt Q14145) | -0.026 | -0.357 (active) | -0.034 | -0.024 | -0.017 | 0.019 | 0.033 | 0.024 | 0.056 | 0.053 | -0.009 | -0.119 | 0.02 | -0.035 | 0.054 | -0.045 | 0.116 | -0.015 | 0.059 | -0.003
4 | MIF (UniProt P14174) | 0.025 | 0.021 | -0.096 | 0.454 (active) | 0.015 | 0.081 | 0.025 | -0.012 | -0.038 | 0.211 | -0.029 | -0.005 | -0.001 | -0.065 | 0.82 | -0.019 | 0.026 | -0.105 | -0.058 | 0.06
5 | KTN1 (UniProt Q86UP2) | 0.039 | -0.242 | 0.028 | 0.037 | 0.091 | 0.084 | 0.006 | -0.009 | 0.127 | -0.006 | 0.001 | -0.07 | 0.109 | 0.032 | -0.12 | 0.109 | 0.155 | -0.079 | 0.137 | -0.053
6 | IRF3 (UniProt Q14653) | -0.05 | -0.1 | -0.052 | -0.035 | -0.02 | -0.037 | 0.018 | 0.024 | -0.024 | -0.045 | 0.061 | -0.043 | -0.07 | 0 | 0.006 | -0.062 | -0.057 | -0.01 | 0.014 | -0.014
7 | LUC7L3 (UniProt O95232) | -0.057 | -0.185 | 0.027 | 0.005 | -0.025 | 0 | -0.031 | 0.004 | -0.009 | -0.074 | -0.003 | 0.013 | -0.049 | -0.007 | -0.314 (active) | -0.113 | -0.008 | -0.048 | 0.028 | -0.003
8 | LAMP2 (UniProt P13473) | 0.018 | 0.069 | -0.023 | 0.083 | -0.009 | 0.019 | 0.059 | 0.007 | -0.016 | -0.032 | 0.078 | 0.123 | 0.056 | -0.061 | 0.105 | -0.047 | -0.055 | -0.088 | -0.026 | 0.062
